These results are taken from article PMC5700166.

Assay in all cases: protein-binding microarray (PBM); PBM: ~300 nM protein, 6 mM HEPES pH 7.8, 80 mM KCl, 0.5 mM EDTA, 0.5 mM EGTA, 6% glycerol, 35 ng/ul poly-dIdC, 1% milk, 1 h, room temperature; Ap Aiptasia and Nv Nematostella (sea anemones) / Co Capsaspora / Aq Amphimedon (sponge) / Dm Drosophila / Hu human; RHD is the Rel homology domain; high values mean tight binding
Holding throughout (conditions): dsDNA, one strand shown

Experiment [1] has as its target T1, GST-Ap-NF-kB RHD (Exaiptasia pallida (Aiptasia), UniProt A0A913YAJ5 2-422).
T1 sequence: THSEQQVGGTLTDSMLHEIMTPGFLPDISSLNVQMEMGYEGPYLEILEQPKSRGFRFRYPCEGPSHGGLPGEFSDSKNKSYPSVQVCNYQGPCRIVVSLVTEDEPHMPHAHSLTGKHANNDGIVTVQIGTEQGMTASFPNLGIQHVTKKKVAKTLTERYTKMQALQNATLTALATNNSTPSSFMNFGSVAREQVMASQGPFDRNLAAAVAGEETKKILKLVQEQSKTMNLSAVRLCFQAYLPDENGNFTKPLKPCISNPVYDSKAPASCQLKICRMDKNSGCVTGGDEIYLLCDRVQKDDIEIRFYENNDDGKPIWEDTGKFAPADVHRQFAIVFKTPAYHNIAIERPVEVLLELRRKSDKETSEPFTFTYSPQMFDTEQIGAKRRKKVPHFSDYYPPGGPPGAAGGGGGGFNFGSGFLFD

In experiment [2] the target is T2, GST-Nv-NF-kB (Cys allele) (Nematostella vectensis, UniProt E5G601 2-411).
T2 sequence: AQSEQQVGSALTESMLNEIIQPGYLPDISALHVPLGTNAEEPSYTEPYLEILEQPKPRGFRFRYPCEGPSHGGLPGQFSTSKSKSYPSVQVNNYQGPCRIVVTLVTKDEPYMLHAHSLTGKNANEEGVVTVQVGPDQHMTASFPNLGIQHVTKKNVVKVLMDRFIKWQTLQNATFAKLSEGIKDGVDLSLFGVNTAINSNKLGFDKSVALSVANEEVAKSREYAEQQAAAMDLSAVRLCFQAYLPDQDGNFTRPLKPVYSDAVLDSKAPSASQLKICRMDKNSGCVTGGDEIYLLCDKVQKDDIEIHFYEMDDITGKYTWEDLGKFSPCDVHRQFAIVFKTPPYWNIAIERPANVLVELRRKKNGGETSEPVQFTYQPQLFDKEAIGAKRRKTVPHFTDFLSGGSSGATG

For experiment [3], the target named is T3, GST-Co-NF-kB (Capsaspora owczarzaki, UniProt F1ARL5 200-546).
T3 sequence: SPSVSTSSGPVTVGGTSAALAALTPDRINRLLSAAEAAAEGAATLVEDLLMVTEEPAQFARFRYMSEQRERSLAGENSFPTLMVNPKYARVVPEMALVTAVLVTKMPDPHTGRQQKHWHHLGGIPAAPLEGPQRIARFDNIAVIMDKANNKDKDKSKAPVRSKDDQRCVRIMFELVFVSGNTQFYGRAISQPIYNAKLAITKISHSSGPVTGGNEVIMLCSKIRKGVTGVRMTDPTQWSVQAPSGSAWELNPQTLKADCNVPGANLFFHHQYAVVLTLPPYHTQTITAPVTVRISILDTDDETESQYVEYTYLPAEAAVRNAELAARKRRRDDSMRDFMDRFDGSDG

For experiment [4], the target named is T4, GST-Dm-Relish (Drosophila melanogaster, UniProt Q94527 99-473).
T4 sequence: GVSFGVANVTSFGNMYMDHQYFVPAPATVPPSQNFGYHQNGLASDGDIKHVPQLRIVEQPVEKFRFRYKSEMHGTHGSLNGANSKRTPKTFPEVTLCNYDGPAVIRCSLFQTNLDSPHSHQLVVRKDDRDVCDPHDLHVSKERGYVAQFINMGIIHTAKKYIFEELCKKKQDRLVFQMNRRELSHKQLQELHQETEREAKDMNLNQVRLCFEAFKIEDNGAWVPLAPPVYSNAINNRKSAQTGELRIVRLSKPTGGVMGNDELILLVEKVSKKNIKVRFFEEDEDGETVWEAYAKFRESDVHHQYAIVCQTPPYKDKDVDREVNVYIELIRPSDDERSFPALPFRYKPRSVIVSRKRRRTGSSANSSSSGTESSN

Experiment [5] concerns the target T5, GST-Aq-NF-kB (Amphimedon queenslandica, UniProt A9Y5G7 2-389).
T5 sequence: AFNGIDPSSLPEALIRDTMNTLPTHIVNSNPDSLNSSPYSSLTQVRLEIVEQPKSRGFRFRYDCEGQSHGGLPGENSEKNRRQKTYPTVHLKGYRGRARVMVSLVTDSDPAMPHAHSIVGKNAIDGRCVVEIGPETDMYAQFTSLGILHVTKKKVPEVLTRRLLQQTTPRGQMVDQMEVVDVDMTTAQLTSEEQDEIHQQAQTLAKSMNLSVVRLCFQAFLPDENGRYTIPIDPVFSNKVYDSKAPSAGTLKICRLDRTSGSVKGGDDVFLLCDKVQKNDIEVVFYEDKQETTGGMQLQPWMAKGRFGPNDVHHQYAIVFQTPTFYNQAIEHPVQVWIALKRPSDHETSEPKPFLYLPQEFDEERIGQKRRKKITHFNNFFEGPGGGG

Turning to “CCGATTAACATCAGGGGTTTTGATGATGTTAATCGGGTCTTGATTCGCTTGACGCTGCTG”, the binding signal in experiment [1] is 3.81 z-score; in experiment [2], 3.46 z-score; in experiment [3], 1.34 z-score; in experiment [4], 5.6 z-score; in experiment [5] it was 3.25 z-score.
“CCGATTAACATCAGGGATTCCCATGATGTTAATCGGGTCTTGATTCGCTTGACGCTGCTG”: the binding signal worked out at 4.88 z-score in experiment [1]; 4.61 z-score in experiment [2]; 2.91 z-score in experiment [3]; 10 z-score in experiment [4]; 6.04 z-score in experiment [5].
The like results for “CCGATTAACATCAGGGGCTACCCTGATGTTAATCGGGTCTTGATTCGCTTGACGCTGCTG” were, in that order, 4.03 z-score, 3.47 z-score, 1.76 z-score, 3.48 z-score and 6.2 z-score.
Consider “CCGATTAACATCAGGGGAGGAAATGATGTTAATCGGGTCTTGATTCGCTTGACGCTGCTG”, for which the binding signal worked out at 3.45 z-score in experiment [1]; 4.2 z-score in experiment [2]; 7.38 z-score in experiment [3]; 1.91 z-score in experiment [4]; 3.51 z-score in experiment [5].
Consider “CCGATTAACATCACGGGAGTTCCTGATGTTAATCGGGTCTTGATTCGCTTGACGCTGCTG”, for which the binding signal in experiment [1] came out at 3.99 z-score; in experiment [2], 3.71 z-score; in experiment [3] it was 1.77 z-score; in experiment [4] it was 4.98 z-score; in experiment [5], 5.04 z-score.
Turning to “CCGATTAACATCAGGGGACGGGATGATGTTAATCGGGTCTTGATTCGCTTGACGCTGCTG”, the binding signal in experiment [1] amounted to 4.78 z-score; in experiment [2], 3.92 z-score; in experiment [3], 2.14 z-score; in experiment [4], 1.43 z-score; in experiment [5] it was 3.92 z-score.
As to “CCGATTAACATCAAAGGTCCCCCTGATGTTAATCGGGTCTTGATTCGCTTGACGCTGCTG”, the binding signal stood at 6.07 z-score in experiment [1]; 4.14 z-score in experiment [2]; 4.7 z-score in experiment [3]; 4.42 z-score in experiment [4]; 4.58 z-score in experiment [5].
Turning to “CCGATTAACATCAGAAAATCCCATGATGTTAATCGGGTCTTGATTCGCTTGACGCTGCTG”, the binding signal worked out at 4.49 z-score in experiment [1]; 4.29 z-score in experiment [2]; 1.54 z-score in experiment [3]; 7.07 z-score in experiment [4]; 4.36 z-score in experiment [5].
As for “CCGATTAACATCAAGGAAACCCCTGATGTTAATCGGGTCTTGATTCGCTTGACGCTGCTG”, the binding signal in experiment [1] was 6.7 z-score; in experiment [2], 4.95 z-score; in experiment [3], 2.91 z-score; in experiment [4], 7.36 z-score; in experiment [5] it was 6.19 z-score.
Take “CCGATTAACATCAACAGGGAAAATGATGTTAATCGGGTCTTGATTCGCTTGACGCTGCTG”: the binding signal in experiment [1] is 3.23 z-score; in experiment [2], 4.25 z-score; in experiment [3] it was 2.91 z-score; in experiment [4], 1.32 z-score; in experiment [5], 3.33 z-score.
In the case of “CCGATTAACATCAAATTTTCCCATGATGTTAATCGGGTCTTGATTCGCTTGACGCTGCTG”, the binding signal in experiment [1] turned out to be 3.65 z-score; in experiment [2], 5.18 z-score; in experiment [3], 5.19 z-score; in experiment [4] it was 1.94 z-score; in experiment [5], 4.45 z-score.
On the same counts, the results for “CCGATTAACATCAGGGGGGTACATGATGTTAATCGGGTCTTGATTCGCTTGACGCTGCTG” are 5.31 z-score, 2.52 z-score, 5.22 z-score, 4.13 z-score and 3.31 z-score.
With “CCGATTAACATCAACCCTCCCCCTGATGTTAATCGGGTCTTGATTCGCTTGACGCTGCTG”, the binding signal came to 3.89 z-score in experiment [1]; 3.26 z-score in experiment [2]; 4.5 z-score in experiment [3]; 2.76 z-score in experiment [4]; 3.64 z-score in experiment [5].
